Holding throughout (test): qHTS profiling for inhibitors of Plasmodium falciparum proliferation (AID 504749); further: nearly all actives have a fitted effect of over 60% in size
Details in all cases: P. falciparum in erythrocytes, SYBR Green DNA, 72 h; series mostly up to 28.7 µM

One experiment relates to CP192. The method, boiled down: (§1)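 Fluorescence of SYBR Green-bound parasite DNA, read at 485/535 nm, served as the growth measure. Infected erythrocytes were cultured with compound 72 h; artemisinin (0.29 uM) and DMSO wells defined the normalization range.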
A further experiment has as its system CP194. The method, boiled down: as §1
Another experiment has as its system CP201. Summed up:
as §1

A further experiment deals with CP203. Summed up:
as §1

A further experiment has as its system CP211. Summed up:
as §1

Another experiment has as its system CP215. Summed up:
as §1

Another experiment relates to CP217. Summed up:
as §1

Another experiment concerns CP237. Summed up: as §1
In a further experiment the test system is CP238. Summed up: as §1
For the next experiment, the system named is CP247. The method, boiled down: as §1
The next experiment concerns CP250. Summed up:
as §1

The subject of the next experiment is CP252. Summed up:
as §1

A further experiment concerns CP256. The method, boiled down: as §1
Another experiment concerns CP260. The method, boiled down: as §1
In the next experiment the test system is CP262. The method, boiled down:
as §1

The test system of another experiment is CP265. Summed up:
as §1

The subject of a further experiment is CP268. The method, boiled down: as §1
Another experiment relates to CP269. The method, boiled down:
as §1

A further experiment concerns CP286. Summed up: as §1
Another experiment has as its system CP266. Summed up: as §1

Results filed as inconclusive are left out. Activity calls are given as the source filed them. The call rests on the fitted dose curve; in most records, active means well fitted inhibition curve with a large enough effect; inconclusive means small, poorly fitted or top-dose-only effect; inactive means flat fitted curve, though single readings scatter.
Potency means the concentration at half of the fitted maximal effect.

As to `Cc1c(F)c(N2CCNC(C)C2)cc2c1c(=O)c(C(=O)O)cn2C1CC1` (configuration not stated), the Potency result in the experiment on CP192, in the experiment on CP194, with CP201, with CP203, in the experiment with CP211 and in the experiment on CP215 was “inactive” each time. Besides, the Potency entry in the experiment on CP217, with CP237, in the experiment on CP238, in the experiment with CP247, in the experiment on CP250 and with CP252 was “inactive” each time. The Potency entry in the experiment with CP256, in the experiment on CP260, with CP262, in the experiment with CP265, with CP268 and in the experiment with CP269 was “inactive” in each case. In the experiment with CP286, the Potency entry is “inactive”.

On to `CCCCOc1cc(C(=O)NCCN(CC)CC)c2ccccc2n1`, for which the Potency result in the experiment on CP192, in the experiment on CP194, in the experiment with CP201, with CP203, with CP211 and in the experiment with CP215 was “inactive” in each case. Also, the Potency result in the experiment on CP217, in the experiment with CP237, with CP238, with CP247, with CP250 and with CP252 was “inactive” each time. In addition, the Potency result in the experiment on CP256, in the experiment on CP260, with CP265, in the experiment on CP268, in the experiment on CP269 and in the experiment with CP286 was “inactive” throughout.

For the compound `CCN(CC)C(=O)N1CCN(C)CC1`, the Potency result with CP192, with CP194, in the experiment on CP201, in the experiment on CP203, in the experiment with CP211 and with CP215 was “inactive” each time. Besides, the Potency result in the experiment on CP217, with CP237, with CP238, in the experiment on CP247, with CP250 and in the experiment with CP252 was “inactive” throughout. Also, the Potency entry in the experiment with CP256, with CP260, in the experiment on CP262, with CP265, in the experiment with CP268 and in the experiment with CP269 was “inactive” each time. The Potency result in the experiment on CP286 was “inactive”.

Regarding `Cc1ccnc(NS(=O)(=O)c2ccc(N)cc2)n1`, the Potency result with CP192, in the experiment with CP194, in the experiment with CP201, in the experiment on CP203, in the experiment on CP211 and in the experiment with CP217 was “inactive” throughout. Further, the Potency entry in the experiment on CP237, in the experiment with CP238, in the experiment on CP247, with CP250, with CP252 and with CP256 was “inactive” throughout. Moreover, the Potency result in the experiment on CP260, in the experiment with CP262, in the experiment with CP265, in the experiment with CP266, in the experiment on CP268 and in the experiment on CP269 was “inactive” each time. For the same compound, the Potency entry with CP286 is “inactive”.

`Oc1ccc(Cl)c2cccnc12`: the Potency entry with CP192, in the experiment with CP194, in the experiment with CP201, with CP203, in the experiment with CP211 and in the experiment on CP215 was “inactive” in each case. Further, the Potency result in the experiment on CP217, with CP238, in the experiment on CP247, in the experiment with CP250, in the experiment with CP252 and in the experiment with CP256 was “inactive” each time. Besides, the Potency entry in the experiment on CP265, in the experiment on CP266, in the experiment on CP268 and in the experiment on CP269 was “inactive” throughout.

For `Nc1ccc(C(=O)Nc2ccccc2N)cc1`, the Potency entry with CP192, with CP194, with CP201, in the experiment with CP203, with CP211 and with CP215 was “inactive” each time. Moreover, the Potency entry in the experiment on CP217, with CP237, with CP238, in the experiment with CP247, in the experiment with CP250 and in the experiment with CP252 was “inactive” throughout. Further, the Potency result in the experiment on CP256, with CP260, in the experiment on CP262, in the experiment with CP265, in the experiment on CP266 and with CP268 was “inactive” throughout. For the same compound, the Potency result with CP269 and with CP286 was “inactive” throughout.

For `COc1cc2c(cc1OC)C(C(C(=O)N(CCc1ccc(OC)c(OC)c1OC)CCc1ccc(OC)c(OC)c1OC)c1ccccc1)=NCC2` (configuration not stated), the Potency in the experiment on CP192 is 13.5 µM (active); in the experiment with CP194, 13.5 µM (active); in the experiment on CP201 it was 15.1 µM (active); in the experiment on CP203, 6.75 µM (active); with CP211 it was 12 µM (active); with CP215 it was 6.75 µM (active). Besides, the Potency is 4.47 µM (active) in the experiment with CP217; 2 µM (active) in the experiment on CP237; 6.31 µM (active) in the experiment with CP238; 4.47 µM (active) in the experiment with CP247; 7.08 µM (active) in the experiment with CP250; 5.01 µM (active) in the experiment with CP252. Besides, the Potency in the experiment on CP256 was 5.62 µM (active); with CP260, 3.55 µM (active); with CP262, 9.53 µM (active); in the experiment on CP265, 7.94 µM (active); in the experiment on CP268 it was 13.5 µM (active); in the experiment with CP269, 6.75 µM (active). In the experiment with CP286, the Potency was 7.94 µM (active).

`Cc1c(C(C)C)c(=O)n(-c2ccccc2)n1C`: the Potency entry in the experiment on CP192, in the experiment on CP194, in the experiment on CP201, with CP203, in the experiment with CP211 and in the experiment on CP215 was “inactive” throughout. The Potency result in the experiment on CP217, in the experiment with CP237, with CP238, with CP247, in the experiment on CP250 and in the experiment with CP252 was “inactive” throughout. Further, the Potency entry in the experiment on CP256, in the experiment with CP260, in the experiment on CP262, in the experiment with CP265, in the experiment with CP266 and in the experiment on CP268 was “inactive” in each case. Besides, the Potency result in the experiment with CP269 and in the experiment on CP286 was “inactive” in each case.

In the case of `CCCCCCCCCCCCCCCCOP(=O)([O-])OCC[N+](C)(C)C`, the Potency entry in the experiment on CP192, in the experiment on CP194, with CP201, in the experiment on CP203, with CP211 and in the experiment with CP215 was “inactive” throughout. The Potency entry with CP217, in the experiment on CP237, in the experiment with CP238, in the experiment with CP247, with CP250 and in the experiment on CP252 was “inactive” each time. For the same compound, the Potency entry with CP256, in the experiment on CP260, with CP262, in the experiment with CP265, in the experiment with CP266 and with CP268 was “inactive” throughout. Moreover, the Potency entry in the experiment on CP269 and in the experiment with CP286 was “inactive” throughout.

For the compound `CC(=O)Oc1ccc(C(=C2CCCCC2)c2ccc(OC(C)=O)cc2)cc1`, the Potency result with CP192, in the experiment with CP194, with CP201, with CP203, in the experiment with CP211 and with CP215 was “inactive” each time. In addition, the Potency result in the experiment with CP217, in the experiment on CP237, with CP238, in the experiment with CP247, in the experiment on CP250 and in the experiment on CP252 was “inactive” in each case. Also, the Potency result in the experiment on CP256, with CP262, in the experiment on CP265, in the experiment with CP266, in the experiment on CP268 and in the experiment with CP269 was “inactive” each time. In addition, in the experiment on CP286, the Potency result was “inactive”.

`CC(O)(P(=O)(O)O)P(=O)(O)O`: the Potency entry with CP192, in the experiment on CP194, with CP201, with CP203, with CP211 and in the experiment with CP215 was “inactive” throughout. Further, the Potency result in the experiment with CP217, in the experiment with CP237, with CP238, in the experiment on CP247, with CP250 and with CP252 was “inactive” in each case. Also, the Potency result with CP256, in the experiment on CP260, in the experiment with CP262, in the experiment with CP265, in the experiment with CP266 and in the experiment with CP269 was “inactive” throughout. The Potency result with CP286 is “inactive”.

Consider `COc1cccc2c1C(=O)c1c(O)c3c(c(O)c1C2=O)C[C@@](O)(C(C)=O)C[C@@H]3O[C@H]1C[C@H](N)[C@H](O)[C@H](C)O1`, for which the Potency was 6.01 µM (active) with CP192; 7.57 µM (active) with CP194; 9.53 µM (active) in the experiment on CP201; 8.49 µM (active) in the experiment with CP203; 3.79 µM (active) with CP211; 7.57 µM (active) in the experiment with CP215. Besides, the Potency with CP217 was 1 µM (active); in the experiment with CP237, 1 µM (active); in the experiment on CP238 it was 3.98 µM (active); with CP247, 1.41 µM (active); with CP250, 1 µM (active); in the experiment with CP252 it was 1.12 µM (active). Moreover, the Potency was 1 µM (active) in the experiment with CP256; 1.12 µM (active) in the experiment with CP260; 2 µM (active) with CP265; 8.49 µM (active) in the experiment on CP266; 6.01 µM (active) in the experiment with CP268; 4.78 µM (active) in the experiment on CP269. Further, in the experiment on CP286, the Potency is 2 µM (active).

On to `CC(C)(C(=O)c1cccnc1)c1cccnc1`, for which the Potency entry with CP192, with CP194, in the experiment with CP201, with CP203, with CP211 and in the experiment on CP215 was “inactive” each time. For the same compound, the Potency entry with CP217, in the experiment with CP237, in the experiment with CP238, in the experiment on CP247, in the experiment on CP250 and with CP252 was “inactive” each time. In addition, the Potency result in the experiment with CP256, with CP260, in the experiment on CP262, with CP265, with CP266 and in the experiment on CP268 was “inactive” throughout. Besides, the Potency result in the experiment on CP269 and with CP286 was “inactive” in each case.

For the compound `CCCCOc1ccc(C(=O)CCN2CCCCC2)cc1`, the Potency entry in the experiment on CP192, with CP194, in the experiment on CP201, in the experiment on CP203, in the experiment on CP211 and in the experiment with CP215 was “inactive” throughout. Moreover, the Potency result in the experiment with CP217, in the experiment on CP237, in the experiment on CP238, in the experiment on CP247, in the experiment on CP250 and in the experiment with CP252 was “inactive” throughout. Further, the Potency entry in the experiment with CP256, with CP260, in the experiment with CP262, with CP265, with CP266 and in the experiment on CP268 was “inactive” in each case. For the same compound, the Potency result with CP269 and in the experiment on CP286 was “inactive” throughout.

Values taken from PubChem BioAssay (NCATS).
